# According to PubChem BioAssay:
# Where “and” joins values, the source holds several entries; their conditions need not be identical. Equal values may be shown once. Where a structure was tested more than once in an assay, its records may differ in their call. Calls of active or inactive are those of the source.
# Legend:
# [1] = E. coli DRC41 culture turbidity changes, primary screen, E. coli filamentation inducer project, strain DRC41, OD650, 48 h (AID 1152);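 further: E. coli MC1000 strain DRC41 lacking acrAB efflux pump and sulA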; settings: E. coli DRC41 (acrAB sulA), higher = more signal, called active from +8 up or from −8 down
# [2] = small-molecule binders of probe aLefty1, primary screen, biochemical, small-molecule microarray, 635/667 nm fluorescence (AID 1153); settings: higher = more signal;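 further: score merges spot fluorescence with signal-to-noise ratio from the scanned slide images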
# [3] = PSAC antagonists in infected red cells, primary screen, cell-based, P. falciparum Indochina, OD700, 1 h (AID 1154); settings: P. falciparum Indochina infected RBC osmotic lysis, higher = more signal, called active from +8 up or from −8 down
# [4] = PSAC antagonists in infected red cells, primary screen, cell-based, P. falciparum Indochina, OD700, 2 h (AID 1155);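 further: lysis reports solute entry through the parasite surface anion channel PSAC; channel blockers reduce lysis of infected cells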; settings: P. falciparum Indochina infected erythrocytes, osmotic lysis OD700; higher = more signal, called active from +8 up or from −8 down
# [5] = osmotic lysis modulators in infected erythrocytes, primary screen, PSAC antagonist project, cell-based, P. falciparum Indochina, OD700, 3 h (AID 1156); settings: higher = more signal, called active from +8 up or from −8 down
# [6] = PSAC antagonists in infected red cells, primary screen, cell-based, P. falciparum Indochina, OD700, 18 h (AID 1157); settings: P. falciparum Indochina infected erythrocytes, osmotic lysis OD700, 18 h; higher = more signal, called active from +8 up or from −8 down
# [7] = modulators of S6 phosphorylation in cells, primary screen, cell-based, A549, cytoblot, luminescence, serum-stimulated (AID 1158); settings: A549 phospho-S6 cytoblot, 5 h, higher = more signal;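 further: serum-stimulated A549 lung adenocarcinoma cells; signal is phosphorylated S6 detected by cytoblot immunostaining with HRP secondary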
# [8] = target: NADPH oxidase 2 (Homo sapiens) (UniProt P04839); assay: NOX2-dependent H2O2 signal modulators, primary screen, NOX inhibitor project, cell-based, HEK293-NOX2, PMA-stimulated, Amplex Red fluorescence (AID 1159); settings: 45 min, higher = more signal, called active from +8 up or from −8 down; further: test concentration not given here
# [9] = target: NADPH oxidase 4 (Homo sapiens) (UniProt Q9NPH5); assay: NOX4-dependent H2O2 signal modulators, primary screen, NOX inhibitor project, cell-based, HEK293-NOX4, tetracycline-induced, Amplex Red fluorescence (AID 1160); settings: 45 min, higher = more signal, called active from +8 up or from −8 down
# [10] = target: NADPH oxidase 5 (Homo sapiens) (UniProt Q96PH1); assay: NOX5-dependent H2O2 signal modulators, primary screen, NOX inhibitor project, cell-based, HEK293-NOX5, Amplex Red fluorescence (AID 1161); settings: HEK293-NOX5, ionomycin, 45 min, higher = more signal
# [11] = A549 cell viability effects, profiling panel, calcein-AM fluorescence, 48 h, basal (AID 1162); settings: higher = more signal; further: test concentration not given here
# [12] = adipocyte viability effects, profiling panel, cell-based, 3T3-L1 adipocytes, calcein-AM fluorescence, 48 h, basal (AID 1163); settings: 3T3-L1 adipocytes viability, higher = more signal; further: test concentration not given here
# [13] = HepG2 cell viability effects, profiling panel, calcein-AM fluorescence, 48 h, basal (AID 1164); settings: higher = more signal; further: test concentration not given here
# [14] = MM1S cell viability effects, profiling panel, calcein-AM fluorescence, 48 h, basal (AID 1165); settings: higher = more signal;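 further: viability of MM1S multiple myeloma cells under basal unstimulated conditions; test concentration not given here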
# [15] = basal RPMI8226 viability, no added stimulus, profiling panel, cell-based, calcein-AM fluorescence, 48 h, PK04 Diversity Set (AID 1166); settings: RPMI8226 myeloma viability, higher = more signal;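 further: cells grown under basal conditions without added stimulus; test concentration not given here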
# [16] = basal HepG2 mitochondrial membrane potential changes, profiling panel, cell-based, JC-1 fluorescence, 24 h, 100 nL compound (AID 1167); settings: higher = more signal; further: test concentration not given here
# [17] = basal 3T3-L1 adipocyte mitochondrial potential changes, profiling panel, cell-based, JC-1 fluorescence, 3T3-L1 adipocytes, 24 h, 100 nL compound (AID 1168); settings: JC-1 mitochondrial fluorescence, higher = more signal, called active from +8 up or from −8 down; further: test concentration not given here
# [18] = basal RPMI8226 mitochondrial membrane potential changes, profiling panel, cell-based, JC-1 fluorescence, 24 h, 100 nL compound (AID 1169); settings: RPMI8226 myeloma, JC-1 mitochondrial potential fluorescence, higher = more signal; further: test concentration not given here
# [19] = basal MM1S mitochondrial membrane potential changes, profiling panel, cell-based, JC-1 fluorescence, 24 h, 100 nL compound (AID 1170); settings: higher = more signal; further: test concentration not given here
# [20] = A549 lung cancer cell viability effects, profiling panel, resazurin fluorescence, 24 h, PK04 Diversity Set (AID 1171); settings: higher = more signal, called active from +8 up or from −8 down; further: test concentration not given here
# Sequence of NADPH oxidase 5 (Homo sapiens) (Q96PH1 whole entry, looked up): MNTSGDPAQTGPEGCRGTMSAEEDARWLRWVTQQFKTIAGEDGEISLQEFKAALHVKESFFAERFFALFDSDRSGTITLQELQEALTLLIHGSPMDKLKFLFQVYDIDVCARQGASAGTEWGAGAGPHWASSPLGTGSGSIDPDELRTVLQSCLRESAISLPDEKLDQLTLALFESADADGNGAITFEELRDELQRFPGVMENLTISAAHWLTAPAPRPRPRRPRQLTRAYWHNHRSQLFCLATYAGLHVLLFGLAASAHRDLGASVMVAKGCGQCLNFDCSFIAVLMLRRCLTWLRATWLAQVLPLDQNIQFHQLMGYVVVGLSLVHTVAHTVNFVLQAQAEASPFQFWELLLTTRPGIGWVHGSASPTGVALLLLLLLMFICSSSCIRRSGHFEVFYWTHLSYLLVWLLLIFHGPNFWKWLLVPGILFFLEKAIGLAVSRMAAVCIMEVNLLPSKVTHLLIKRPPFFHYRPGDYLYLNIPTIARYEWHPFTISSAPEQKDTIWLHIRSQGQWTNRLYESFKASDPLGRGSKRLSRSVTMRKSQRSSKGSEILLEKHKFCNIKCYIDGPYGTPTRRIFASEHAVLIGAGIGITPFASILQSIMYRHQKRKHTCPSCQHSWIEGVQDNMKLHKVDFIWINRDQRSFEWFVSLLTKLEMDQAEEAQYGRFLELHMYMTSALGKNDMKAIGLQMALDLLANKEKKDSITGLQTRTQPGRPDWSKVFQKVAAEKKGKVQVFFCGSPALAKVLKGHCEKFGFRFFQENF
# Sequence of NADPH oxidase 4 (Homo sapiens) (Q9NPH5 whole entry, looked up): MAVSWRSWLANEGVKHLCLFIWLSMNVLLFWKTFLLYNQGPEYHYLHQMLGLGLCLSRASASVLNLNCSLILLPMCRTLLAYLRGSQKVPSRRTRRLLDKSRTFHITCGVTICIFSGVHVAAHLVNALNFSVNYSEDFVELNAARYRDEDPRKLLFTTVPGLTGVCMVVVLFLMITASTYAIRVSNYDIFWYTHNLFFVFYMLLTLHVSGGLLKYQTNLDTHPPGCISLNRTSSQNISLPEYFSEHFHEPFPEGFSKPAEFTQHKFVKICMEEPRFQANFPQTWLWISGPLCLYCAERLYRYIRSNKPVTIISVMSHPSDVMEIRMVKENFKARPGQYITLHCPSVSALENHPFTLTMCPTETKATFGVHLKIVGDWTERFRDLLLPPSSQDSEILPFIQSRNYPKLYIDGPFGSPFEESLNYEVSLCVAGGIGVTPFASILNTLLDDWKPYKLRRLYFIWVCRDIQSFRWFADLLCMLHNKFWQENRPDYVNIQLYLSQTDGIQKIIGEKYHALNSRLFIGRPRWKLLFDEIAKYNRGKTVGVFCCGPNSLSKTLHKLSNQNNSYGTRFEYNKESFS
# Sequence of NADPH oxidase 2 (Homo sapiens) (P04839 whole entry, looked up): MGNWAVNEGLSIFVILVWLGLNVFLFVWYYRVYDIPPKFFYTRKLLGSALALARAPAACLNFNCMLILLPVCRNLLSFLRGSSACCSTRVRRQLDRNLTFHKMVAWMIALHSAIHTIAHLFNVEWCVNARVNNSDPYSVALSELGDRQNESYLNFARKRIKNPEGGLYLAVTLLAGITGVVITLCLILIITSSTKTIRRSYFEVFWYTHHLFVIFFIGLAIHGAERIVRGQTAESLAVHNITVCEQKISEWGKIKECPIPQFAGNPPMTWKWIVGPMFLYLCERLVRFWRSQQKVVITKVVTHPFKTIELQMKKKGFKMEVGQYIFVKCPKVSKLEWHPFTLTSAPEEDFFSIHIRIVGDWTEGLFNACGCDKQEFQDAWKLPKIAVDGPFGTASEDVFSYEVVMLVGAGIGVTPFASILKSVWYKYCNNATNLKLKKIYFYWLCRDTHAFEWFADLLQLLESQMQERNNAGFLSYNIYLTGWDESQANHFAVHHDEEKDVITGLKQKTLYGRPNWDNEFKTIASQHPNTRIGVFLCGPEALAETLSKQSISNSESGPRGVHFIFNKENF
Compound,z-score [1],composite z-score [2],z-score [3],z-score [4],z-score [5],z-score [6],z-score [7],z-score [8],z-score [9],z-score [10],z-score [11],z-score [12],z-score [13],z-score [14],z-score [15],z-score [16],z-score [17],z-score [18],z-score [19],z-score [20]
Cc1cc2c(nc1C)CCCN2CC(O)CN1CCCc2nc(-c3ccc(Br)cc3)ccc21 (stereo not given),-0.402 (inactive) and -0.327 (inactive),0.585 and 0.584,12.1 (active) and 8.25 (active),1.55 (inactive) and 0.974 (inactive),1.59 (inactive) and 1.02 (inactive),0.739 (inactive) and 0.394 (inactive),0.0832 and -0.44,1.74 (inactive) and 1.1 (inactive),-1.98 (inactive) and -1.54 (inactive),-2.82 and -2.56,-0.243 and -0.599,0.929 and 0.303,-0.749 and -0.129,0.916 and -1.24,-2.13 and -0.178,0.36 and 0.768,-0.855 (inactive) and -1.29 (inactive),0.144 and -0.0117,-0.488 and 0.538,-0.347 (inactive) and 0.0661 (inactive)
C=CCN(Cc1ccccc1)C(=O)C1N(C(C)(C)CO)C(=O)C2C(C(=O)O)C3C=CC21O3 (stereo not given),-0.511 (inactive) and 1.45 (inactive),-0.144 and -0.779,0.0247 (inactive) and -0.244 (inactive),0.0843 (inactive) and -0.355 (inactive),-1.15 (inactive) and -0.742 (inactive),-0.255 (inactive) and -0.354 (inactive),0.0613 and -0.122,0.515 (inactive) and 0.043 (inactive),0.0722 (inactive) and 0.185 (inactive),0.793 and -0.0303,-0.535 and -0.297,-0.355 and 0.134,-1.11 and 0.0167,0.0296 and 1.03,0.0867 and -0.103,-0.955 and -0.123,0.0762 (inactive) and -0.264 (inactive),0.248 and 0.652,-0.16 and -0.15,-0.363 (inactive) and 0.344 (inactive)
C=CCN(C(=O)C(c1cccs1)N(CCOCCO)C(=O)/C=C\C(=O)O)c1ccc(OC)cc1 (stereo not given),3.55 (inactive) and 2.87 (inactive),-0.262 and -0.142,0.195 (inactive) and -0.888 (inactive),-0.567 (inactive) and -0.967 (inactive),0.0684 (inactive) and -1.43 (inactive),-0.922 (inactive) and -0.842 (inactive),2.24 and 0.28,0.118 (inactive) and -0.448 (inactive),-0.578 (inactive) and -1.19 (inactive),-0.0456 and 0.0347,0.995 and 1.98,0.372 and -0.509,1.23 and 0.751,1.3 and 1.57,0.566 and 0.95,0.506 and 1.39,-2.4 (inactive) and 1.53 (inactive),-0.0898 and 0.302,-1.19 and 0.702,0.18 (inactive) and 0.294 (inactive)
CCOC(=O)c1ccc(NC(=O)O[C@H]2[C@H](OC(=O)Nc3ccccc3)[C@H](OC(=O)Nc3ccccc3)[C@@H](OC)O[C@@H]2CO)cc1,0.473 (inactive) and -0.33 (inactive),0.416 and 0.344,14.6 (active) and 24.1 (active),2.63 (inactive) and 11.5 (active),0.433 (inactive) and -0.123 (inactive),1.23 (inactive) and 1.89 (inactive),-0.636 and 0.647,-0.218 (inactive) and 1.15 (inactive),-0.122 (inactive) and -0.312 (inactive),-0.195 and -0.355,-0.299 and -1.3,0.207 and 0.7,-1.02 and -1.9,-1.08 and -3.02,-0.636 and -3.24,-0.171 and -1.02,1.31 (inactive) and -0.302 (inactive),-0.396 and -0.968,-0.45 and -1.27,-1.11 (inactive) and -3.2 (inactive)
C#CCN1C(/C=C/c2ccccc2)C(=O)OC[C@H]1c1ccccc1 (stereo not given in full),1.75 (inactive) and 0.239 (inactive),-0.021 and -0.0536,4.02 (inactive) and 1.57 (inactive),0.277 (inactive) and 0.538 (inactive),0.244 (inactive) and 0.713 (inactive),-0.947 (inactive) and 0.377 (inactive),4.14 and -0.153,0.353 (inactive) and 1.86 (inactive),0.0869 (inactive) and 0.344 (inactive),0.189 and 0.518,-0.002 and -0.112,1.74 and 0.227,-0.0288 and -0.167,-0.0906 and -0.0281,-0.712 and -1.8,1.04 and 0.221,1.37 (inactive) and 0.0383 (inactive),-0.749 and 0.481,-0.328 and -1.12,-0.925 (inactive) and 1.15 (inactive)
C=CCN(CCCC)C(=O)C1N(c2c(Cl)cccc2CO)C(=O)C2C(C(=O)O)C3C=CC21O3 (stereo not given),-0.074 (inactive) and 2.24 (inactive),-0.0544 and 0.452,1.2 (inactive) and 1.94 (inactive),1.05 (inactive) and 0.871 (inactive),0.116 (inactive) and 0.127 (inactive),0.162 (inactive) and 0.432 (inactive),-0.352 and 0.113,0.6 (inactive) and 0.353 (inactive),-0.381 (inactive) and -0.863 (inactive),-0.708 and 0.0892,-0.313 and -0.498,1.21 and 1.63,-1.25 and -0.852,0.96 and 0.468,-0.497 and -0.251,-1.04 and -0.518,-0.291 (inactive) and 0.159 (inactive),0.0487 and -0.0566,0.488 and 0.599,-0.822 (inactive) and -0.0069 (inactive)
